Screening data: PubChem, several laboratories
In the library only some 5.6% were active in any assay of this set; here they are far more common.
H9c2 protect – protects H9c2 cardiomyocytes from peroxide injury; H2O2 injury protection, ATPLite, 2 h; protection from H2O2 cell death, % at 20 µM; hit rate 0.63% among 360,000;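 active = compounds giving at least 50% protection of heart cells from peroxide-induced death in the single-dose screen, raw or plate-pattern-corrected value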
PHOSPHO1 block – inhibitors of human PHOSPHO1 phosphatase. AID 1565. recombinant PHOSPHO1, absorbance phosphatase assay. hit rate 1.1% among 290,000. Q8TCT1. inhibition, % at 13.3 µM; in the data active = inhibition above about 60%
PfG6PD inh – PfG6PD (Plasmodium falciparum) enzyme inhibition; PfGluPho enzyme, NADPH resazurin-diaphorase fluorescence; inhibition, % at 20 µM; hit rate 0.78% among 350,000; AID 504690;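 active = inhibition reaching at least a set limit at 20 µM in the primary screen, cut at about 59% in these data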
ALR H2O2 inh – human ALR oxidase inhibition via reduced H2O2; P55789; purified ALR, DTT oxidation, H2O2 HRP-luminol luminescence; inhibition, % (test concentration not listed); hit rate 3.8% among 290,000;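 active = mean replicate inhibition above about 79%, with every replicate also reaching it, limit read from the data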
Target sequence (P55789 whole entry, looked up): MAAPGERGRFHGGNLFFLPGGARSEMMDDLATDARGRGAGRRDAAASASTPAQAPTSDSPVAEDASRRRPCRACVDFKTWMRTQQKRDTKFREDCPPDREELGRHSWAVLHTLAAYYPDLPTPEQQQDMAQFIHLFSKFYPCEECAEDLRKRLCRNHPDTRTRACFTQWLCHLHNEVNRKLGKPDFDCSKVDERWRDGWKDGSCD
PfM18AAP inh – PfM18AAP enzyme inhibition | recombinant PfM18AAP, H-Glu-NHMec fluorogenic cleavage | hit rate 1.2% among 290,000 | inhibition, % at 7.35 µM;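 active = inhibition above the campaign mean inhibition over all tested compounds plus 3 SD, cut at about 28% in these data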
Numbers stand for hits; - = inactive; . = not tested or not shown.

SMILES	H9c2 protect	PHOSPHO1 block	PfG6PD inh	ALR H2O2 inh	PfM18AAP inh
CC(C)CC(C(=O)NC1CCCCC1)N(Cc1cccs1)C(=O)c1snc(C(N)=O)c1N (stereo not given)	51	-	-	-	-
OC(CN1CCCCCC1)CN(c1ccccc1)c1ccccc1 (stereo not given)	-	-	-	99	-
COc1ccc(-c2nnc(SC3CCOC3=O)n2C2CCCCC2)cc1OC (stereo not given)	-	75	-	-	-
COc1ccc(C)cc1NC(=O)CN1C(=O)COc2ccc(S(=O)(=O)N3CCCCC3)cc21	-	-	-	-	-
COCC(C)n1c(C)cc(C(=O)CSc2nnc(Nc3ccccc3F)s2)c1C (stereo not given)	-	80	-	-	-
CC(C)(C)c1ccc(C(=O)Oc2ccccc2CCC(=O)O)cc1	-	-	-	91	-
NNc1cc([N+](=O)[O-])cc2c1C(=O)N(Cc1ccccc1)S2=O (stereo not given)	-	-	-	-	42
CCN1C(=O)/C(=C\c2nc3ccccc3c(=O)n2CC)c2ccccc21	-	-	-	-	-
O=C(CSc1nc2ccccc2[nH]1)N1CCN(c2ccccc2)CC1	-	-	-	98.6	-
COc1ccc(CNC(=O)C2CSC(c3ccc(OC)cc3)N2C(C)=O)cc1 (stereo not given)	-	-	-	85	-
C=CC[n+]1c(-c2ccc(OCC)cc2)csc1NNC(=O)Nc1ccccc1	-	61	-	-	-
CC(=O)Nc1cccc(NC(=O)CSc2nc(=O)n(CCN3CCOCC3)c3c2CCCC3)c1	-	.	-	99	.
CCC(c1n[nH]c(=S)n1-c1ccccc1)N(C)C (stereo not given)	-	-	-	.	31.4
Cn1cc(SCC(=O)N2CCN(c3ccccc3)CC2)c2ccccc21	-	-	-	98.0	-
COc1cc(C=O)cc(Cl)c1OC(=O)N1CCOCC1	-	-	-	-	-
CC(=O)OCC1(C)CN(c2ccccc2)N(C(=O)c2ccc(C(C)(C)C)cc2)C1=O (stereo not given)	-	-	-	.	-
Cc1ccccc1C1(O)c2ccccc2-c2ccccc21	-	.	-	.	.
Cc1ccc(OC(=O)N(C)C[C@H]2OCc3cn(nn3)CCCC(=O)N([C@H](C)CO)C[C@@H]2C)cc1	-	.	-	.	.
O=C(c1ccc(C(F)(F)F)cc1)N1CCN(c2ccc(N3CCOCC3)nn2)CC1	-	.	-	-	.
COc1cccc(-c2cn3nc4c(nc3n2)CCCC4)c1	-	-	-	-	-
O=C(Nc1ccc(Cl)cc1)Nc1ccc(Cl)c(Cl)c1	.	.	-	-	.
COc1ccc(NC(=O)C2Cc3c(-c4cccc(F)c4)ccnc3O2)cc1OC (stereo not given)	-	.	.	.	.
CCCn1ncc2c(Nc3ccc(C)c(C)c3)ncnc21	-	-	-	95.7	-
CCCN1CCN(C(=O)C(NC(=O)c2ccco2)C(C)C)CC1 (stereo not given)	-	-	-	-	-
COCCOC(=O)CSc1ncccc1-c1nc2cc(C)c(C)cc2[nH]1	-	-	-	98	-
SMILES	H9c2 protect	PHOSPHO1 block	PfG6PD inh	ALR H2O2 inh	PfM18AAP inh
CCOC(=O)COc1c(Br)cc(/C=C2\SC(=O)N(CC(=O)N3CCCC3)C2=O)cc1OC	-	-	-	.	-
Cc1ccc(N=c2sc(C)c(C)n2C)cc1	-	-	-	99	-
Cc1cc(=O)[nH]c(S/C=C/c2ccccc2)n1	-	-	-	98	-
COc1cccc(/C=N/Nc2nn3cnnc3c3ccccc23)c1O	50	-	-	-	31
CCN(CCNC(=O)CC1Oc2ccccc2NC1=O)c1ccccc1 (stereo not given)	-	-	-	97	-
CCn1c(N)nc2c1c(=O)n(C)c(=O)n2C	-	-	-	-	-
COc1ccc(NC(=O)C2Cc3c(-c4ccco4)ccnc3O2)cc1OC (stereo not given)	-	.	.	.	.
CCOC(=O)c1ccc(N2C(=O)CC(Sc3nnc(C)s3)C2=O)cc1 (stereo not given)	-	100.2	-	91.2	-
CC1=NN(c2ccccc2)C(=O)C1/C=C1\NC(=S)NC1=O (stereo not given)	-	-	-	89	-
O=C(CSc1nccn1-c1ccc(F)cc1)NCc1ccc2c(c1)OCO2	-	65	-	-	-
Cc1ccc(NC(=O)NC(=O)COC(=O)c2ccc(O)cc2O)c(C)c1	-	.	-	.	.
CS(=O)(=O)c1ccc(Cl)c(NC(=O)C2CCN(S(=O)(=O)c3cccs3)CC2)c1	-	.	-	-	.
Cc1cccc(C)c1OCCn1nc(C(=O)O)c2ccccc2c1=O	57	-	-	-	-
CCCc1nc2ccccc2c(=O)n1/N=C/c1ccc(O)cc1O	-	-	-	-	-
CC1CCCC(NC(=O)CN2C(=O)NC(c3ccccc3)(c3ccccc3)C2=O)C1C (stereo not given)	-	.	-	.	.
Cc1ncc([N+](=O)[O-])n1CC(=O)N/N=C/c1ccc(F)cc1	-	-	-	-	-
O=C1CSC(c2ccccc2)N1c1cccnc1 (stereo not given)	-	-	-	93	-
S=c1[nH]nc(-c2cccs2)n1C1CCCCC1	-	-	-	-	-
